{"source": "PubChem BioAssay (NCATS)", "note": "Active and inactive are the calls of the source. Calls come from the whole dose curve; as a rule, active = well fitted curve in the direction sought with a large enough effect; inconclusive = small, poorly fitted or top-dose-only effect, or another doubt; inactive = no such curve, though single readings can be large; an effect the other way counts as inactive or inconclusive."}
{"experiment": "Cellular Toxicity (caspase-3) MRC-5 (AID 659);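 note: cells exposed to compound for 16 h at 37 °C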", "settings": "MRC-5 cells, luminescence, normalized: DMSO 0%, 10 µM staurosporine 100%; series mostly up to 91.7 µM", "how_it_was_run": "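Concentration-dependent caspase 3/7 activation is measured in human normal lung fibroblasts (MRC-5) following 16-hour treatment. AC50 values come from standard Hill-equation modeling of luminescence normalized to DMSO and 10 uM staurosporine.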"}
{"smiles": "O=C(O)CC(O)(CC(=O)O)C(=O)O", "outcome": "inactive"}
{"smiles": "C=Cc1ccccc1", "outcome": "inactive"}
{"smiles": "CN(C)Cc1ccccc1", "outcome": "inactive"}
{"smiles": "COC(C)=O", "outcome": "inactive"}
{"smiles": "CCCCCCCCCC(=O)O", "outcome": "inactive"}
{"experiment": "Cellular Toxicity (caspase-3) Mesangial (AID 660);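 note: combined caspase 3 and 7 activity read by Caspase-Glo luminescence; cells exposed to compound for 16 h before the caspase read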", "settings": "mesangial cells, normalized: DMSO 0%, 100 µM tamoxifen 100%; series mostly up to 91.7 µM", "how_it_was_run": "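Concentration-response qHTS: compound-induced rise in caspase 3/7 luminescence in human mesangial cells after 16 h, normalized to DMSO and 100 uM tamoxifen controls.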"}
{"smiles": "O=C(O)CC(O)(CC(=O)O)C(=O)O", "outcome": "inactive"}
{"smiles": "C=Cc1ccccc1", "outcome": "inactive"}
{"smiles": "CN(C)Cc1ccccc1", "outcome": "inactive"}
{"smiles": "COC(C)=O", "outcome": "inactive"}
{"smiles": "CCCCCCCCCC(=O)O", "outcome": "inactive"}
{"experiment": "Cellular Toxicity (caspase-3) SK-N-SH (AID 661);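 note: cells exposed to compound for 16 hours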", "settings": "SK-N-SH caspase-3 activation, qHTS, DMSO as zero, staurosporine as full; series mostly up to 91.7 µM", "how_it_was_run": "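Caspase 3/7 activation is measured as a luminescence increase from aminoluciferin released by substrate cleavage in SK-N-SH cells after 16 hr compound treatment; values are AC50 from concentration-response curves.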"}
{"smiles": "O=C(O)CC(O)(CC(=O)O)C(=O)O", "outcome": "inactive"}
{"smiles": "C=Cc1ccccc1", "outcome": "inactive"}
{"smiles": "CN(C)Cc1ccccc1", "outcome": "inactive"}
{"smiles": "COC(C)=O", "outcome": "inactive"}
{"smiles": "CCCCCCCCCC(=O)O", "outcome": "inactive"}
